For seven molecules, nuclei count, normalised and p53-positive nuclei, normalised results are on record in PubChem BioAssay AID1508601 (ICCB-Longwood Screening Facility, Harvard Medical School, 2020).

Screen size: about 5,700 compounds; about 85 (1%) were called active. Cut-off read from the data, not from the text of the source: active = p53-positive nuclei above about 36% (passing the limit was not always enough); inactive = the rest. The list comes from a sample in which actives are over-represented; it also holds similar structures and randomly drawn compounds.

A short description of test [1]: nuclear p53 accumulation, HPV+ cells – imaging, p53-positive nuclei imaging, 24 h, 48 h (AID 1508601). To be noted: 24/48 h.
In test [2] the target is Cellular tumor antigen p53 (Homo sapiens) (UniProt P04637). The description is as above. Conditions: 24/48 h, stronger effect = higher value.
Cellular tumor antigen p53 (Homo sapiens), sequence (P04637 whole entry, looked up): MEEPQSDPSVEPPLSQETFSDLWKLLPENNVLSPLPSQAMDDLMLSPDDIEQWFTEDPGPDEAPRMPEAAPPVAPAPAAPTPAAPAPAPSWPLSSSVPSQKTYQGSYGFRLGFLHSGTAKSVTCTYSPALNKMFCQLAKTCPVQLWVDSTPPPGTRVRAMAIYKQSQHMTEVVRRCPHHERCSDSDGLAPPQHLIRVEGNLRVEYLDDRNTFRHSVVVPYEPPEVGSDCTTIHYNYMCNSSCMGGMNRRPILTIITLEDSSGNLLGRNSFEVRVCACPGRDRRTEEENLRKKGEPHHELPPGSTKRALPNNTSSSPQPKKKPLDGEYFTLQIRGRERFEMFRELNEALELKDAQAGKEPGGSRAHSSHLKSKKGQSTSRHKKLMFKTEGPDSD
Where [3] appears, read: measured here: cell number at 24 h, concentration not given here.
Setting [4] is: measured here: cell number at 48 h, concentration not given here.
Setting [5] is: measured here: p53 positive nuclei at 24 h, concentration not given here.
The mark [6] stands for this setting: measured here: cell number at 24 h, Library stock concentration: 80 uM.
The mark [7] stands for this setting: measured here: cell number at 24 h, Library stock concentration: 400 uM.
The mark [8] stands for this setting: measured here: cell number at 24 h, Library stock concentration: 2 mM.
Setting [9] is: measured here: cell number at 24 h, Library stock concentration: 3.33 mM.
The mark [10] stands for this setting: measured here: cell number at 24 h, Library stock concentration: 10 mM.
The mark [11] stands for this setting: measured here: cell number at 48 h, Library stock concentration: 80 uM.
Where [12] appears, read: measured here: cell number at 48 h, Library stock concentration: 400 uM.
[13] abbreviates: measured here: cell number at 48 h, Library stock concentration: 2 mM.
[14] abbreviates: measured here: cell number at 48 h, Library stock concentration: 3.33 mM.
Setting [15] is: measured here: cell number at 48 h, Library stock concentration: 10 mM.
[16] abbreviates: Library stock concentration: 80 uM.
The mark [17] stands for this setting: Library stock concentration: 400 uM.
Setting [18] is: Library stock concentration: 2 mM.
The mark [19] stands for this setting: Library stock concentration: 3.33 mM.
Setting [20] is: Library stock concentration: 10 mM.
The mark [21] stands for this setting: measured here: p53 positive nuclei at 24 h, Library stock concentration: 80 uM.
Setting [22] is: measured here: p53 positive nuclei at 24 h, Library stock concentration: 400 uM.
Where [23] appears, read: measured here: p53 positive nuclei at 24 h, Library stock concentration: 2 mM.
[24] abbreviates: measured here: p53 positive nuclei at 24 h, Library stock concentration: 3.33 mM.
The mark [25] stands for this setting: measured here: p53 positive nuclei at 24 h, Library stock concentration: 10 mM.

Regarding `CCCCC[C@@](C)(O)/C=C/[C@H]1[C@H](O)CC(=O)[C@@H]1C/C=C\CCCC(=O)O`, the values for the nuclei count, normalised in test [1] (setting [3]) and in test [1] (setting [4]) were 101% and 105%, respectively. The p53-positive nuclei, normalised in test [2] (concentration not given here) was -0.0639% (inactive); in test [2] (setting [5]) it was 0.0947%.
Consider `CC(C)N(CCCNC(=O)Nc1ccc(C(C)(C)C)cc1)CC1OC(n2cc(Br)c3c(N)ncnc32)C(O)C1O` (stereo not given), for which the nuclei count, normalised in test [1] (setting [6]) was 105%; in test [1] (setting [7]) it was 101%; in test [1] (setting [8]) it was 103%; in test [1] (setting [9]) it was 115%; in test [1] (setting [10]), 101%; in test [1] (setting [11]), 98.8%. Moreover, the nuclei count, normalised in test [1] (setting [12]) was 96.7%; in test [1] (setting [13]), 94.7%; in test [1] (setting [14]) it was 110%; in test [1] (setting [15]), 99.9%. The p53-positive nuclei, normalised in test [2] (setting [16]) is -0.0631% (inactive); in test [2] (setting [17]), 0.111% (inactive); in test [2] (setting [18]) it was 0.291% (inactive); in test [2] (setting [19]), -0.109% (inactive); in test [2] (setting [20]) it was 0.13% (inactive); in test [2] (setting [21]), -0.167%. Further, the p53-positive nuclei, normalised is 0.0144% in test [2] (setting [22]), -0.162% in test [2] (setting [23]), -0.283% in test [2] (setting [24]) and -0.163% in test [2] (setting [25]).
Regarding `CCCC1CC(C(=O)NC(C(C)O)[C@@H]2OC(SC)C(O)C(O)C2O)N(C)C1` (stereo not given in full), the nuclei count, normalised in test [1] (setting [9]) is 101%; in test [1] (setting [14]) it was 102%. Also, the results for the p53-positive nuclei, normalised in test [2] (setting [19]) and in test [2] (setting [24]) were -0.245% (inactive) and -0.267%, respectively.
For the molecule `N#CSc1cc(SC#N)c(N)nc1N`, the nuclei count, normalised in test [1] (measured here: cell number at 24 h, Library stock concentration: 500 nM) was 108%; in test [1] (measured here: cell number at 24 h, Library stock concentration: 1.5 uM), 116%; in test [1] (measured here: cell number at 24 h, Library stock concentration: 4.6 uM), 121%; in test [1] (measured here: cell number at 24 h, Library stock concentration: 13.7 uM), 119%; in test [1] (measured here: cell number at 24 h, Library stock concentration: 41 uM) it was 107%; in test [1] (measured here: cell number at 24 h, Library stock concentration: 123 uM), 114%. For the same molecule, the nuclei count, normalised in test [1] (measured here: cell number at 24 h, Library stock concentration: 370 uM) came out at 114%; in test [1] (measured here: cell number at 24 h, Library stock concentration: 1.111 mM), 107%; in test [1] (setting [9]), 97.4%; in test [1] (measured here: cell number at 24 h, Library stock concentration: 3.333 mM) it was 84.8%; in test [1] (setting [10]), 45.2%; in test [1] (measured here: cell number at 48 h, Library stock concentration: 500 nM), 108%. For the same molecule, the nuclei count, normalised in test [1] (measured here: cell number at 48 h, Library stock concentration: 1.5 uM) amounted to 111%; in test [1] (measured here: cell number at 48 h, Library stock concentration: 4.6 uM), 118%; in test [1] (measured here: cell number at 48 h, Library stock concentration: 13.7 uM) it was 113%; in test [1] (measured here: cell number at 48 h, Library stock concentration: 41 uM) it was 108%; in test [1] (measured here: cell number at 48 h, Library stock concentration: 123 uM) it was 113%; in test [1] (measured here: cell number at 48 h, Library stock concentration: 370 uM), 74.3%. Also, the nuclei count, normalised in test [1] (measured here: cell number at 48 h, Library stock concentration: 1.111 mM) was 74.4%; in test [1] (setting [14]), 103%; in test [1] (measured here: cell number at 48 h, Library stock concentration: 3.333 mM), 62.1%; in test [1] (setting [15]) it was 21.8%. Also, the p53-positive nuclei, normalised was 0.137% (inactive) in test [2] (Library stock concentration: 500 nM); -0.0213% (inactive) in test [2] (Library stock concentration: 1.5 uM); -0.102% (inactive) in test [2] (Library stock concentration: 4.6 uM); 0.047% (inactive) in test [2] (Library stock concentration: 13.7 uM); 0.227% (inactive) in test [2] (Library stock concentration: 41 uM); -0.098% (inactive) in test [2] (Library stock concentration: 123 uM). Besides, the p53-positive nuclei, normalised in test [2] (Library stock concentration: 370 uM) is 0.164% (inactive); in test [2] (Library stock concentration: 1.111 mM) it was 0.121% (inactive); in test [2] (setting [19]) it was 0.00985% (inactive); in test [2] (Library stock concentration: 3.333 mM), 0.39% (inactive); in test [2] (setting [20]), 46.6% (active); in test [2] (measured here: p53 positive nuclei at 24 h, Library stock concentration: 500 nM), 0.00877%. In addition, the p53-positive nuclei, normalised in test [2] (measured here: p53 positive nuclei at 24 h, Library stock concentration: 1.5 uM) was -0.00152%; in test [2] (measured here: p53 positive nuclei at 24 h, Library stock concentration: 4.6 uM), 0.0386%; in test [2] (measured here: p53 positive nuclei at 24 h, Library stock concentration: 13.7 uM) it was -0.00721%; in test [2] (measured here: p53 positive nuclei at 24 h, Library stock concentration: 41 uM), 0.497%; in test [2] (measured here: p53 positive nuclei at 24 h, Library stock concentration: 123 uM), 0.0549%; in test [2] (measured here: p53 positive nuclei at 24 h, Library stock concentration: 370 uM) it was -0.0579%. In addition, the p53-positive nuclei, normalised in test [2] (measured here: p53 positive nuclei at 24 h, Library stock concentration: 1.111 mM) was 0.00745%; in test [2] (setting [24]), -0.237%; in test [2] (measured here: p53 positive nuclei at 24 h, Library stock concentration: 3.333 mM), 0.112%; in test [2] (setting [25]), 76.7%.
For `CC/C=C\C/C=C\C/C=C\C/C=C\C/C=C\CCCCCC(=O)O`, the nuclei count, normalised was 100% in test [1] (setting [3]) and 102% in test [1] (setting [4]). Moreover, the p53-positive nuclei, normalised in test [2] (concentration not given here) was 0.209% (inactive); in test [2] (setting [5]), -0.0279%.
On to `CC(Oc1ccc2c(c1)OCO2)C(=O)N(Cc1nccn1C)C(C)C` (stereo not given), for which the nuclei count, normalised in test [1] (setting [3]) is 101%; in test [1] (setting [4]) it was 109%. For the same molecule, the p53-positive nuclei, normalised in test [2] (concentration not given here) is -0.128% (inactive); in test [2] (setting [5]) it was 0.148%.
For the molecule `CCCCc1ccc(N=CNO)c(C)c1`, the nuclei count, normalised in test [1] (setting [6]) came to 102%; in test [1] (setting [7]), 87.8%; in test [1] (setting [8]) it was 104%; in test [1] (setting [10]), 97.5%; in test [1] (setting [3]), 112%; in test [1] (setting [11]) it was 102%. The nuclei count, normalised stood at 96.8% in test [1] (setting [12]), 107% in test [1] (setting [13]), 103% in test [1] (setting [15]) and 114% in test [1] (setting [4]). Moreover, the p53-positive nuclei, normalised in test [2] (setting [16]) is -0.0421% (inactive); in test [2] (setting [17]), -0.0681% (inactive); in test [2] (setting [18]) it was -0.128% (inactive); in test [2] (setting [20]), -0.158% (inactive); in test [2] (concentration not given here), -0.0134% (inactive); in test [2] (setting [21]), -0.116%. The p53-positive nuclei, normalised in test [2] (setting [22]) is 0.0745%; in test [2] (setting [23]), 0.0465%; in test [2] (setting [25]), 0.123%; in test [2] (setting [5]) it was -0.0878%.
